Sampled rows, rich in hits. Any-hit rate of the full collection: about 2.4%.
Cruzain inh Det: blocks cruzain activity in presence of Triton detergent; P25779; purified cruzain, Z-FR-AMC fluorescence, 0.01% Triton; Potency, µM, for the others: max response, negative = inhibition, most hits filed as inhibitors; actives 0.43% (n = 200,000);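 further: plate controls were neutral wells for no effect and buffer without enzyme for full effect; nearly all actives have a fitted effect of over 40% in size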
Target sequence (P25779 123-467 limits assumed): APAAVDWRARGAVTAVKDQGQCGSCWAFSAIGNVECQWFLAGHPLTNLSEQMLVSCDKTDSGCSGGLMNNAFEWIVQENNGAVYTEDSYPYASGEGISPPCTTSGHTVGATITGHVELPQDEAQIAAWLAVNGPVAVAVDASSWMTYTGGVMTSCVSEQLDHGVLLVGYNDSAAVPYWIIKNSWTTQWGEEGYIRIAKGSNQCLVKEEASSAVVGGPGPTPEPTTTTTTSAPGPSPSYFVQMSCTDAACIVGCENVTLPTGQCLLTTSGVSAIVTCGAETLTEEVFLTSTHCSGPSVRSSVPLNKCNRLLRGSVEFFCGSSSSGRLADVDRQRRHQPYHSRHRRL
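In this qHTS format, compounds are incubated with 1.5 nM cruzain for 15 min at room temperature before 2 uM Z-FR-AMC is added. Release of AMC is followed at 360/450 nm, and progress is taken as the 60 s fluorescence difference.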
Cruzain inh noDet: inhibitors of Trypanosoma cruzi cruzain without detergent; P25779; purified cruzain, Z-FR-AMC fluorescence, no detergent; Potency, µM, for the others: max response, negative = inhibition, usual class: inhibitors; actives 2.3% (n = 200,000);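 further: plate controls were enzyme without inhibitor for no effect and buffer without enzyme for full effect; nearly all actives have a fitted effect of over 40% in size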
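Detergent-free condition (0.00005% Triton X-100) in acetate buffer pH 5.5 with DTT. 1.5 nM enzyme and compound were pre-mixed 15 min, then 2 uM Z-FR-AMC substrate added; reaction progress from fluorescence change between first and third reads (60 s).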
Starred values were filed as active, the others as inactive; ? = inconclusive. The call rests on the fitted dose curve; in most records, active means well fitted curve in the direction sought with a large enough effect; inconclusive means small, poorly fitted or top-dose-only effect, or another doubt; inactive means no such curve, though single readings can be large; an effect the other way counts as inactive or inconclusive. Potency means the concentration at half of the fitted maximal effect.

SMILES	Cruzain inh Det	Cruzain inh noDet
CCCCN(C)S(=O)(=O)c1cc(-c2nnc3c4ccccc4c(C)nn23)ccc1C	0.4%	1.7%
CC(=O)Nc1cc(C(=O)OCC(=O)c2ccccc2)ccc1C	0.6%	3.0%
Cc1cc(C)nc(-n2nc(C)cc2NC(=O)CN2CCC(C)CC2)n1	0.3%	-8.8%
COc1ccc(C(=O)COC(=O)CCN2C(=O)C3C4CC(C(Br)C4Br)C3C2=O)cc1 (stereo not given)	-2.6%	?
CCOc1ccccc1NS(=O)(=O)c1ccc2oc(=O)c3ncn(C)c3c2c1	-1.0%	-2.2%
Clc1cccc(Nc2nnc(-c3ccccc3)c3ccccc23)c1	-0.6%	?
CCOc1nc(NC2CCCCC2)nc(NC(C)(C)C)n1	-9.7%	-8.9%
O=C(Cc1ccccc1)Nc1ccccc1N1CCN(c2ccccc2)CC1	-2.6%	-22.4%
CCN(CC)c1ccc(C(=O)N2CCc3c([nH]c4ccccc34)C2c2ccc(F)cc2)cc1 (stereo not given)	0.5%	15.8µM*
COc1cc2c(cc1NC(=O)C(C)OC(=O)/C=C/c1ccc(OC(F)F)cc1)oc1ccccc12 (stereo not given)	-0.2%	31.6µM*
O=C(/C=C/c1ccccc1)NC(NC(=S)Nc1ccc(Cl)cc1)C(Cl)(Cl)Cl (stereo not given)	-0.7%	?
CC(C)NC(=S)N=Nc1c(O)[nH]c2ccc(C(C)C)cc12	-7.8%	4.1%
O=C(Cc1ccc(Cl)cc1)Nc1ccc(N2CCCC2)cc1	3.5%	6.31µM*
Cc1cc2cc(C#N)c(NCCNC(=S)NCCCN3CCOCC3)nc2cc1C	25.1µM*	?
Cc1cc(-c2csc(NC(=O)c3ccccc3C(F)(F)F)n2)c(C)n1Cc1ccccc1	-0.1%	15.8µM*
O=C(CSc1ccccc1)N1CCc2c([nH]c3ccccc23)C1c1ccc(F)cc1 (stereo not given)	1.8%	?
O=C(O)c1cc(Cl)ccc1Cl	3.4%	-6.0%
COc1ccc(/C=N/NC(=O)c2sccc2OCc2ccc(F)cc2)cc1OC	-6.7%	?
CCCOc1ccc(C2c3c(-c4ccccc4O)n[nH]c3C(=O)N2CCc2ccccc2)cc1OCC (stereo not given)	-2.4%	12.6µM*
COc1cccc(C(=O)Nc2ccccc2SCc2cc(=O)c3cccc(C)c3[nH]2)c1	0.8%	-4.8%
COc1ccc(NC(=O)c2ccc3c(=O)n(Cc4ccco4)c(=S)[nH]c3c2)c(OC)c1	-2.5%	?
CCOC(=O)CSc1nc2nc(C)cc(C)n2n1	1.7%	3.6%
CCOC(=O)c1cnc2cc(-c3ccc(Cl)cc3)nn2c1N	8.5%	10µM*
CC(SC(=S)N(C)Cc1cccs1)C(=O)O (stereo not given)	2.4%	-9.3%
CCOc1cc(NC(=S)Nc2cccc(OC)c2)c(OCC)cc1NC(=O)c1ccc(C)cc1	-1.3%	?
SMILES	Cruzain inh Det	Cruzain inh noDet
COc1ccc(C)cc1NC(=O)NCc1ccc2c(c1)CCN2C(=O)c1ccccc1	-3.1%	20µM*
Cc1ccc(-c2nnc(Nc3ccc(O)cc3)c3ccccc23)cc1S(=O)(=O)NC(C)(C)CO	-17.0%	-12.7%
COC(=O)Nc1nnc(/C=C/c2ccc(OC)cc2)s1	3.8%	-10.5%
O=C(Nc1nnc(-c2ccccc2SCc2ccccc2)s1)Nc1ccccc1F	-0.6%	3.16µM*
C/C(=N/N1CCN(c2ccccn2)CC1)c1ccc([N+](=O)[O-])cc1	-0.6%	0.5%
COc1ccc2cc(C(=O)NCc3ccc4c(c3)CCN4C(=O)c3ccc(F)cc3)[nH]c2c1	-0.8%	25.1µM*
Fc1ccc2[nH]c3c(NCCN4CCOCC4)ncnc3c2c1	?	20µM*
O=C(O)c1ccc2c(c1)-c1nc3ccccc3n1C2=O	0.7%	-2.2%
O=C(CSc1ccc2ccccc2c1Br)Nc1cccc(S(=O)(=O)NC2=NCCCCC2)c1	-5.0%	20µM*
CC(=O)c1cc2c(cc1NC(=O)c1ccc(C)cc1)OCO2	-1.8%	?
O=C(COC(=O)C1CCCCC1)Nc1ccc(N2CCCCC2)cc1	-15.6%	-5.3%
Cc1ccc(N2C(=O)c3cccc4c(Oc5ccccc5[N+](=O)[O-])ccc(c34)C2=O)c(C)c1	-6.9%	25.1µM*
O=[N+]([O-])c1ccc(N2CCN(S(=O)(=O)c3ccccc3[N+](=O)[O-])CC2)cc1N1CCc2ccccc2C1	-4.4%	6.31µM*
Cc1cc(C(=O)Nc2cccnc2Cl)on1	-2.8%	-6.3%
Cn1c(CO)cnc1SCc1c(Cl)cccc1Cl	4.9%	-1.3%
Cc1nc(NC(=O)c2ccccc2)sc1-c1csc(Nc2cccc(F)c2)n1	4.7%	?
CCC(CC)c1nnc(NC(=O)c2cccc(S(=O)(=O)N3CCc4ccccc43)c2)s1	-2.0%	?
Cc1oc(C(=O)O)cc1COc1ccc2c3c(c(=O)oc2c1C)CCCC3	1.5%	-1.3%
CC[C@@]1(O)CC(O)c2c(cc3c(c2O)C(=O)c2c(O)ccc(O)c2C3=O)C1C(=O)OC (stereo not given in full)	-3.2%	-4.9%
COC(=O)c1c(NC(=O)COC(=O)[C@@H](NS(=O)(=O)c2cccc(Cl)c2)C(C)C)sc2c1CCC2	-10.5%	15.8µM*
CCOC(=O)C1=C(c2ccccc2)NC(=S)NC1c1cccc([N+](=O)[O-])c1 (stereo not given)	-5.9%	3.2%
C/C(=N/O)[C@@H]1C[C@H](CC(=O)O)C1(C)C	2.8%	8.3%
COc1ccc(CCNC(=O)CCCCCn2c(SCC(N)=O)nc3cc4c(cc3c2=O)OCO4)cc1OC	4.6%	4.3%
CN1C(C)(C)CC(=NOC(=O)c2ccccc2)CC1(C)C	-0.6%	1.7%
c1cc2cn[nH]c2cc1NC1CCCCCC1	-4.2%	-8.0%
SMILES	Cruzain inh Det	Cruzain inh noDet
Cc1onc(-c2ccccc2Cl)c1C(=O)Nc1ccc2c(c1)OCO2	-2.0%	-0.8%
O=C(N/N=C/c1cccc(Oc2ccc([N+](=O)[O-])cc2[N+](=O)[O-])c1)c1cncc(Br)c1	-2.2%	25.1µM*
C/C(CC(=O)Nc1cccc(Cl)c1)=N\NC(=O)Cc1ccc(Cl)cc1	-7.8%	0.5%
CN(Cc1ccccc1)S(=O)(=O)c1ccc(NC(=S)NC(=O)C2CCCC2)cc1	-3.1%	2.51µM*
O=C(NS(=O)(=O)c1ccccc1)c1ccccc1O	8.9%	0.0%
C[C@H]1C(c2cccc(Cl)c2)=NN(c2ccccc2)[C@@H]1CO	0.4%	?
Cc1nn(-c2ccccc2)c(N2CCCC2)c1/C=N/NC(=S)Nc1ccccc1C(F)(F)F	-6.8%	?
CCCCC(=O)OCC(=O)Nc1ccc(OC(F)F)cc1	0.6%	-12.1%
O=C(CCc1ccccc1)NC(NC(=S)Nc1ccc(Cl)cc1)C(Cl)(Cl)Cl (stereo not given)	-3.7%	25.1µM*
CCCOc1ccc(C(=O)NC(=S)Nc2nc3ccccc3s2)cc1	1.7%	?
Cc1ccc(-c2nnc(SCC(=O)n3c4c(c5ccccc53)CCCC4)o2)cc1	1.5%	-18.4%
CC(NC(=O)COC(=O)c1cc(NS(=O)(=O)c2ccc(Cl)c([N+](=O)[O-])c2)ccc1O)C1CC2CCC1C2 (stereo not given)	-10.0%	6.31µM*
NS(=O)(=O)c1cccc2c1c([N+](=O)[O-])cc1[nH]c(=O)c(=O)[nH]c12	-15.2%	3.8%
COc1ccc(-c2nc3c(C#N)c[nH]n3c2NC2CCCC2)cc1	-0.1%	-17.7%

Compound activity (PubChem)
